Assay results as given in PubChem BioAssay (NCI).
About 83,000 compounds went through this panel and 20% of them were active in at least one assay; those are over-represented in the sample as a whole.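 Single-dose data. Exposure time 48 hours. Values below 10 considered active.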 Calls of active or inactive are those of the source.

Legend:
Experiment in all cases: NCI-60 one-dose screen, 48 h (100 = growth as untreated, 0 = no growth, -100 = all killed)
Conditions in all cases: 10 µM unless noted
[1] = tested on: DU-145 prostate
[2] = tested on: K-562 leukemia
[3] = tested on: MALME-3M melanoma
[4] = tested on: MDA-MB-231 breast
[5] = tested on: RXF 393 renal
[6] = tested on: SF-268 CNS
[7] = tested on: SF-295 CNS
[8] = tested on: SF-539 CNS
[9] = tested on: UACC-257 melanoma
[10] = tested on: HCT-15 colon
[11] = tested on: HT29 colon
[12] = tested on: SNB-75 CNS
[13] = tested on: SNB-19 CNS
[14] = tested on: U251 CNS
[15] = tested on: PC-3 prostate
[16] = tested on: SK-MEL-5 melanoma
[17] = tested on: UACC-62 melanoma
[18] = tested on: LOX IMVI melanoma
[19] = tested on: SK-MEL-28 melanoma
[20] = tested on: M14 melanoma

Measured: growth

COc1ccc(/C=N/C2=C(C#N)C(c3ccc(OC)cc3)c3ccc4ccccc4c3O2)cc1 (centres undefined)
inactive: [1] 97.7% | [2] 23.4% | [3] 74.2% | [4] 53.5% | [5] 84.8% | [6] 77.2% | [7] 88.6% | [8] 79.5% | [9] 92.1% | [10] 44.3% | [11] 123% | [12] 45.5% | [13] 80% | [14] 84.5% | [15] 70% | [16] 70.4% | [17] 57.8% | [18] 72.6% | [19] 79.7%

NC1=NCc2nc3ccccc3c(=O)n2C1
inactive: [1] 113% | [2] 87.3% | [3] 104% | [4] 85.7% | [5] 91.4% | [6] 112% | [7] 96.1% | [8] 107% | [9] 95.1% | [20] 102% | [10] 99.2% | [11] 103% | [12] 98.6% | [13] 106% | [14] 103% | [15] 112% | [17] 92.3% | [18] 99.3% | [19] 117%

COc1ccc(C2=NN(C(=O)c3cc(OC)c(OC)c(OC)c3)C(c3ccc(Cl)cc3)C2)cc1OC (centres undefined)
inactive: [3] 63.1% | [4] 47.6% | [5] 22.6% | [6] 37.6% | [9] 54.5% | [11] 15.2% | [12] 21.9% | [13] 29.1% | [14] 24% | [15] 26.5% | [17] 31.1% | [18] 31.3% | [19] 46.1%
active: [1] 7.23% | [2] 4.27% | [7] -4.6% | [8] -3.19% | [20] 6.09% | [10] 9.3%

COc1ccc(NC(=O)CSc2nnc(-c3cc(-c4ccccc4)nc4ccccc34)n2-c2ccccc2)cc1
inactive: [1] 99.7% | [2] 84.8% | [3] 88.7% | [4] 89.3% | [5] 99% | [6] 90.8% | [7] 97.4% | [8] 100% | [9] 99.2% | [20] 98.1% | [10] 95.4% | [11] 106% | [12] 79.3% | [13] 93.5% | [14] 100% | [15] 73.2% | [17] 73.8% | [18] 97.3% | [19] 95.7%

COc1cccc(/C=C/C(=O)c2c(C)nc3ccccc3c2/C=C/c2ccc(C)cc2)c1OC
inactive: [1] 52.3% | [2] 17.3% | [3] 79.1% | [4] 63.8% | [5] 53.8% | [6] 70.3% | [7] 65.7% | [8] 72.8% | [9] 67.5% | [20] 73.7% | [10] 19% | [11] 29.7% | [12] 42.4% | [13] 70.2% | [14] 55.3% | [15] 43.4% | [17] 43.6% | [18] 39% | [19] 40.9%

COc1cc(N2C(=O)c3nccnc3C2=O)cc(OC)c1OC
inactive: [1] 115% | [2] 98.1% | [3] 96% | [4] 93.1% | [5] 126% | [6] 111% | [7] 110% | [8] 119% | [9] 105% | [20] 91.8% | [10] 104% | [11] 99.8% | [12] 103% | [13] 106% | [14] 97.5% | [15] 98.7% | [17] 114% | [18] 106% | [19] 108%

CCCCOc1nc2ccccc2cc1C1CNC(=O)c2ccccc2N1 (centres undefined)
active: [5] -14.3% | [7] -5.68% | [8] -25.5% | [20] -23.1% | [11] 0.868% | [12] 3.14%
inactive: [1] 10.7% | [2] 12.8% | [3] 45.6% | [4] 47.5% | [6] 43.6% | [9] 57.2% | [10] 15.3% | [13] 33.4% | [14] 18.6% | [15] 24.7% | [17] 32.6% | [18] 27.1% | [19] 45.8%

O=C(NCCc1ccc(O)c(O)c1)C12CC3CC(CC(C3)C1)C2
inactive: [1] 101% | [2] 92.6% | [3] 107% | [4] 85.5% | [5] 101% | [6] 89.6% | [7] 128% | [8] 80.4% | [9] 98.8% | [20] 103% | [10] 91.8% | [11] 102% | [12] 82% | [13] 98.5% | [14] 101% | [15] 73.5% | [17] 90.3% | [18] 89.1% | [19] 104%

O=C(Nc1ccc(Nc2ccncc2)cc1)c1ccc(C(=O)Nc2ccc(Nc3ccncc3)cc2)cc1
inactive: [1] 85.8% | [2] 53.5% | [4] 84.4% | [5] 100% | [6] 75% | [7] 91.7% | [8] 82.6% | [9] 24.2% | [20] 44.2% | [10] 79.7% | [11] 32.9% | [12] 109% | [13] 77.4% | [14] 64.2% | [15] 60.4% | [17] 38.3% | [18] 65.5% | [19] 43.4%
active: [3] 5.82%

Cc1ccc(NS(=O)(=O)c2ccc3c(c2)C(=O)CC(c2ccc(C(=O)C(C)C)cc2)N3)cc1C (centres undefined)
inactive: [1] 83.5% | [2] 39.7% | [3] 51.1% | [4] 78.5% | [5] 75.3% | [6] 68% | [7] 37.7% | [8] 71.5% | [9] 43.1% | [20] 73% | [10] 57% | [11] 91.3% | [12] 55.7% | [13] 68.2% | [14] 68% | [15] 46% | [17] 52.8% | [18] 55.6% | [19] 77%

CCOP(=O)(OCC)C1CP(=O)(c2ccccc2)CC(C)=C1Cl (centres undefined)
inactive: [1] 104% | [2] 93.4% | [3] 90.9% | [4] 95% | [5] 78.1% | [6] 104% | [7] 96.7% | [8] 104% | [9] 92.2% | [20] 63.2% | [10] 102% | [11] 118% | [12] 90.9% | [13] 104% | [14] 96.9% | [15] 90% | [17] 95.1% | [18] 88.9% | [19] 104%

CCOC(=O)c1c2ncccc2n2c(=O)n(-c3ccccc3C)nnc12
inactive: [1] 142% | [2] 86.4% | [3] 145% | [4] 104% | [5] 107% | [6] 117% | [7] 105% | [8] 91.8% | [9] 91.7% | [20] 99% | [10] 100% | [11] 112% | [12] 84% | [13] 105% | [14] 105% | [15] 122% | [17] 95.3% | [18] 86.5% | [19] 157%

CC(C)(C)CC(C)(C)Nc1c(-c2ccncc2)nc2cnccn12
inactive: [1] 106% | [2] 98.4% | [3] 110% | [4] 95% | [5] 93.8% | [6] 98.6% | [7] 101% | [8] 93.8% | [9] 103% | [20] 100% | [10] 97.9% | [11] 93% | [12] 80.4% | [13] 97.3% | [14] 99.2% | [15] 97.7% | [17] 92.9% | [18] 98.8% | [19] 112%

Cc1cc(=O)oc2c1ccc1oc(C#N)c(C)c12
inactive: [1] 102% | [2] 108% | [3] 97.2% | [4] 107% | [5] 113% | [6] 99.9% | [7] 102% | [8] 98.9% | [9] 105% | [20] 100% | [10] 98.9% | [11] 93.4% | [12] 92.9% | [13] 99.9% | [14] 99.4% | [15] 90.4% | [17] 99.9% | [18] 88.2% | [19] 96.5%

Cc1c(C(=O)OC(=NC2CCCCC2)NC2CCCCC2)sc2c1c(=O)nc1c(C#N)n[nH]n12
inactive: [1] 110% | [2] 82.7% | [3] 113% | [4] 113% | [5] 99.2% | [6] 106% | [7] 109% | [8] 104% | [9] 102% | [20] 103% | [10] 114% | [11] 96.2% | [12] 89.9% | [13] 109% | [14] 107% | [15] 118% | [17] 106% | [18] 94.8% | [19] 100%

O=C1Nc2ccc(F)cc2C12Nc1cc(Cl)ccc1S2 (centres undefined)
inactive: [1] 101% | [2] 48.6% | [3] 88.6% | [4] 88.1% | [5] 110% | [6] 100% | [7] 89.8% | [8] 93.8% | [9] 109% | [20] 90.9% | [10] 82.3% | [11] 103% | [12] 70.9% | [13] 92.1% | [14] 94.6% | [15] 57.3% | [17] 75.4% | [18] 85.6% | [19] 118%
